Experimental data reported in PubChem BioAssay.
Calls of active or inactive are those of the source. Cut-off read from the data, not from the text of the source, unless noted: active = inhibition above about 80%; inactive = the rest.

Legend:
[1] = growth inhibition, single agent or in combination, cell-based, chromothripsis tumors, cisplatin or BGB combos (AID 1671449); conditions: LFS_MB_P medulloblastoma cells;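 note: cells exposed for 96 hours; 0% = vehicle DMSO and 100% = killing by high DMSO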
[2] = growth inhibition, single agent and combos, cell-based, chromothripsis tumors, cisplatin or BGB combos (AID 1671450); conditions: HDN33 neuroblastoma cells, stronger effect = higher value;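 note: cells exposed to compound for four days; 0% = vehicle DMSO and 100% = cell killing by high DMSO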
[3] = growth inhibition, single agents and combos, ICB984, cell-based, cisplatin or BGB combos, synergistic combos for chromothripsis tumors (AID 1671451; call rule not given here;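 note: cells exposed for 96 hours before readout; 0% = vehicle DMSO and 100% = killing by high DMSO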); conditions: ICB984 medulloblastoma cells, drug combinations, stronger effect = higher value
[4] = growth inhibition, single agents and combos, LFS_MB_1R, cell-based, cisplatin or BGB combos, synergistic combos for chromothripsis tumors (AID 1671452); conditions: LFS_MB_1R medulloblastoma cells, stronger effect = higher value;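 note: cells exposed for 96 hours before readout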
[5] = growth inhibition, single agents and combos, HTB85, cell-based, BGB or cisplatin IC20 combos, synergistic combos for chromothripsis tumors (AID 1671453); conditions: HTB85 osteosarcoma cells, drug combinations, stronger effect = higher value;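 note: cells exposed for 96 hours before readout; 0% = vehicle DMSO and 100% = high DMSO killing control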
[6] = growth inhibition, single agents and combos, CRL2098, cell-based, BGB or cisplatin IC20 combos, synergistic combos for chromothripsis tumors (AID 1671454); conditions: CRL2098 osteosarcoma cells, drug combinations, stronger effect = higher value;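 note: cells exposed for 96 h before readout; 0% = vehicle DMSO and 100% = killing by high DMSO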
[7] = growth inhibition, single agents and combos, HD-MB03, cell-based, BGB or cisplatin IC20 combos, synergistic combos for chromothripsis tumors (AID 1671455; in the data active = inhibition above about 83%;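 note: 0% = vehicle DMSO and 100% = high DMSO as cytotoxic control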); conditions: HD-MB03 medulloblastoma cells, stronger effect = higher value
[8] = growth inhibition, single agents and combos, UWB1.289, cell-based, BGB or cisplatin combos, synergistic combos for chromothripsis tumors (AID 1671456); conditions: UWB1.289 ovarian carcinoma cells, stronger effect = higher value;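 note: cells exposed to compound for four days; 0% = vehicle DMSO and 100% = killing by high DMSO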
[9] = growth inhibition, single agents and combos, LFS_MB_2R, cell-based, cisplatin combos, synergistic combos for chromothripsis tumors (AID 1671457); conditions: LFS_MB_2R medulloblastoma cells, stronger effect = higher value;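 note: cells exposed to compound for four days before readout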
[10] = growth inhibition, MDA-MB-436, cell-based, BGB or cisplatin combos, synergistic combos for chromothripsis tumors (AID 1671458; call rule not given here;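 note: cells exposed for 96 hours; 0% = vehicle DMSO and 100% = killing by high DMSO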); conditions: MDA-MB-436 breast carcinoma growth inhibition, drug combinations, stronger effect = higher value
[11] = UWB1.289_BRCA1 ovarian cancer growth, cell-based, BGB or cisplatin combinations (AID 1671459); conditions: UWB1.289 BRCA1 ovarian carcinoma, drug combinations, stronger effect = higher value
[12] = drug combination toxicity in non-malignant astrocytes – cell-based, BGB or cisplatin IC20 combos, cytotoxicity control for chromothriptic childhood tumor combination screen (AID 1671460); conditions: Human astrocytes, viability inhibition, drug combinations, at 0.5 µM, stronger effect = higher value;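 note: cells exposed to compounds for 96 hours before viability readout; 0% = vehicle and 100% = killing control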
[13] = BT084 cell growth, single and combined drugs, ICGC_MB145, cisplatin and BGB IC40 combos (AID 1671461); conditions: BT084 medulloblastoma cells, drug combinations, stronger effect = higher value;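 note: cells exposed to drugs for 96 hours; 0% = vehicle DMSO and 100% = high DMSO full killing control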
[14] = RCMB18 cell growth, single agent and combined, cisplatin and BGB IC40 combos (AID 1671462); conditions: RCMB18 medulloblastoma cells, stronger effect = higher value;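 note: cells exposed to compound for four days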
[15] = CRL1545 cell growth, single agent and combined, cisplatin and BGB IC20 combos (AID 1671464); conditions: CRL1545 osteosarcoma cells, stronger effect = higher value;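 note: cells exposed to compound for 96 hours before readout; 0% = vehicle DMSO and 100% = high DMSO killing control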
[16] = measured here: combination with BGB IC40, at 0.05 µM
[17] = measured here: with BGB IC20 combination, at 0.5 µM
[18] = measured here: with cisplatin IC20 combination, at 0.5 µM
[19] = measured here: combination with cisplatin, at 0.5 µM
[20] = measured here: combination with cisplatin, at 5 µM

CC(C)OC(=O)[C@H](C)NP(=O)(OC[C@H]1O[C@@H](n2ccc(=O)[nH]c2=O)C(C)(F)[C@@H]1O)Oc1ccccc1 (stereo partly drawn)
inhibition ([1]; at 0.5 µM, stronger effect = higher value): -8.8% (inactive) | inhibition ([1]; measured here: combination with BGB IC20, at 0.005 µM): -10.9% | inhibition ([1]; measured here: combination with BGB IC40, at 0.005 µM): -13.1% | inhibition [1, 16]: 0.698% | inhibition ([1]; measured here: combination with cisplatin, at 0.5 µM, stronger effect = higher value): -3.91% | inhibition ([1]; measured here: combination with cisplatin, at 5 µM, stronger effect = higher value): -25.1% | inhibition ([2]; BGB combo, at 5 µM): -13.9% | inhibition ([2]; at 0.5 µM): -10.3% (inactive) | inhibition ([2]; cisplatin combo, at 5 µM): -30.6% | inhibition [2, 17]: -4.98% | inhibition [2, 18]: -21.3% | inhibition ([2]; single agent, at 5 µM): -29.9% | inhibition ([3]; BGB IC20 combo, at 0.005 µM): -1.44% | inhibition ([3]; BGB IC40 combo, at 0.005 µM): -42.6% | inhibition ([3]; BGB IC40 combo, at 0.05 µM): -35.5% | inhibition ([3]; at 0.5 µM): -42.2% (inactive) | inhibition ([3]; cisplatin combo, at 0.05 µM): -40.8% | inhibition ([3]; cisplatin combo, at 0.5 µM): -53.1% | inhibition ([3]; cisplatin combo, at 5 µM): -16.6% | inhibition ([3]; measured here: 5 uM single agent, at 5 µM): -3.56% | inhibition ([4]; at 0.5 µM): -22.9% (inactive) | inhibition [4, 16]: -33.4% | inhibition [4, 19]: -43% | inhibition [4, 20]: -63% | inhibition ([5]; at 0.5 µM): -9.04% (inactive) | inhibition ([5]; measured here: with BGB IC20, at 0.5 µM): -19.6% | inhibition ([5]; measured here: with BGB IC20, at 5 µM): 7.36% | inhibition ([5]; measured here: with cisplatin IC20, at 0.5 µM): -19.1% | inhibition ([5]; measured here: with cisplatin IC20, at 5 µM): -2.79% | inhibition ([5]; single agent, at 5 µM): 9.61% | inhibition ([6]; at 0.5 µM): -24.2% (inactive) | inhibition ([6]; measured here: combination with BGB at IC20, at 0.5 µM): -7.71% | inhibition ([6]; measured here: combination with cisplatin at IC20, at 0.5 µM): -18.3% | inhibition ([7]; at 0.5 µM): -8.35% (inactive) | inhibition ([7]; measured here: combo with BGB at IC20, at 0.5 µM): -6.27% | inhibition ([7]; measured here: combo with cisplatin at IC20, at 0.5 µM): -4.66% | inhibition ([8]; at 0.5 µM): -8.12% (inactive) | inhibition ([8]; measured here: inhibition with BGB combination, at 0.05 µM): -21% | inhibition ([8]; measured here: inhibition with cisplatin combination, at 0.05 µM): -18.4% | inhibition ([9]; at 0.5 µM): -25.3% (inactive) | inhibition [9, 19]: -17.8% | inhibition [9, 20]: -16.1% | inhibition ([10]; at 0.5 µM): -10.8% (inactive) | inhibition ([10]; measured here: BGB combination, at 0.5 µM): -6.58% | inhibition ([10]; measured here: BGB combination, at 5 µM): -5.34% | inhibition ([10]; measured here: cisplatin combination, at 0.5 µM): -21% | inhibition ([10]; measured here: cisplatin combination, at 5 µM): -5.77% | inhibition ([11]; BGB combination, concentration series, at 5 µM): 5.64% | inhibition ([11]; at 0.5 µM): -2.85% (inactive) | inhibition ([11]; cisplatin combination, concentration series, at 5 µM): 12.8% | inhibition [12]: 9.43% (inactive) | inhibition ([12]; measured here: combo with BGB IC20): 6.4% | inhibition ([12]; measured here: combo with cisplatin IC20): 11.7% | inhibition ([13]; at 0.5 µM): -25.9% (inactive) | inhibition ([13]; cisplatin combination, at 0.5 µM): -7.08% | inhibition ([13]; cisplatin combination, at 5 µM): 2.71% | inhibition ([13]; measured here: BGB IC40 combination 0.05 uM, at 0.05 µM): 66.2% | inhibition ([13]; single agent, at 5 µM): 3.91% | inhibition ([14]; at 0.5 µM): -23.5% (inactive) | inhibition ([14]; cisplatin combo, at 5 µM): -18.9% | inhibition ([14]; measured here: BGB IC40 combination, at 0.05 µM): 1.12% | inhibition [14, 19]: 19.3% | inhibition ([14]; single agent, at 5 µM): -63.1% | inhibition ([15]; at 0.5 µM): -19.7% (inactive) | inhibition [15, 17]: -19.2% | inhibition [15, 18]: -19.9% | inhibition ([15]; single agent, at 0.05 µM): 7.91% | inhibition ([15]; single agent, at 5 µM): -24.5%
